Test [1] can be described thus: ATG_PBREM_CIS: Attagene CIS-FACTORIAL HepG2 Assay for human Phenobarbital-responsive Enhancer Module (PBREM) (AID 2282955). Particulars: HepG2 PBREM cis-reporter, Attagene multiplexed transcription; actives raise or lower the signal. A digest of the protocol: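 Transfected liver-derived HepG2 cells exposed 24 h; PBREM reporter transcript quantified via RT-PCR and capillary electrophoresis, with activity in either direction referenced to DMSO.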

Test [2] has as its target Paired box protein Pax-6 (Homo sapiens) (UniProt P26367). In words: ATG_Pax6_CIS: Attagene CIS-FACTORIAL HepG2 Assay for human Paired Box 6 (PAX6) (AID 2282956). The note with it: HepG2 CIS-FACTORIAL PAX6 reporter transcription, RNA readout; actives raise or lower the signal. A digest of the protocol: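 Values derive from bidirectional curve fitting of reporter mRNA signal relative to DMSO. HepG2 cells bearing transfected cis-regulated MRTUs were exposed for 24 h; transcripts were read by RT-PCR and capillary electrophoresis.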

The nature of test [3]: ATG_PXRE_CIS: Attagene CIS-FACTORIAL HepG2 Assay for human Pregnane X Receptor Element (PXRE) (AID 2282957). Particulars: HepG2 Attagene CIS-FACTORIAL PXRE reporter, mRNA; actives raise or lower the signal. A digest of the protocol: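 Endogenous transcription factor activity in HepG2 was gauged through induction of reporter mRNA driven by a cis-regulating promoter element, sampled 24 h post-treatment. Activity was fitted in both directions against DMSO negative control.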

Test [4] in a line: ATG_PPRE_CIS: Attagene CIS-FACTORIAL HepG2 Assay for human Peroxisome Proliferator-activated Response Element (PPRE) (AID 2282958). The note with it: HepG2 PPRE cis-element reporter, Attagene transcription factor profiling; actives raise or lower the signal. The method in brief:
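Measured endpoint: PPRE-controlled reporter mRNA, detected by RT-PCR and capillary electrophoresis fluorescence, from transiently transfected HepG2 cells 24 h after dosing. Curves fitted in both directions using DMSO baseline.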

Test [5] can be described thus: ATG_RORE_CIS: Attagene CIS-FACTORIAL HepG2 Assay for human RAR-related Orphan Receptor Element (RORE) (AID 2282959). The note with it: HepG2 Attagene cis-factorial RORE reporter, mRNA; actives raise or lower the signal. A digest of the protocol:
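Transiently transfected HepG2 reporter cells were treated 24 h. Reporter transcripts were detected by RT-PCR and capillary electrophoresis, with bidirectional fitting against DMSO.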

A short description of test [6]: ATG_Sox_CIS: Attagene CIS-FACTORIAL HepG2 Assay for human SRY-box transcription factor (SOX) (AID 2282960). The note with it: HepG2 Attagene cis-factorial SOX reporter, mRNA; actives raise or lower the signal. The method in brief: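 Gain- or loss-of-signal endpoint, fitted bidirectionally with DMSO as negative control. Based on reporter mRNA from transfected HepG2 cells harvested 24 h post-treatment and quantified via RT-PCR and capillary electrophoresis.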

Test [7] concerns the target Transcription factor Sp1 (Homo sapiens) (UniProt P08047). In words: ATG_Sp1_CIS: Attagene CIS-FACTORIAL HepG2 Assay for human Specificity Protein 1 (Sp1) (AID 2282961). Particulars: HepG2 Sp1 cis-reporter transcription, actives raise or lower the signal. The method in brief: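 Endpoint reflects endogenous Sp1 transcriptional activity, not an exogenous fusion protein: HepG2 cells with transfected cis-regulated reporters, 24 h dosing, RT-PCR/capillary electrophoresis mRNA read-out, DMSO-normalised bidirectional fit.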

Test [8] can be described thus: ATG_SREBP_CIS: Attagene CIS-FACTORIAL HepG2 Assay for human Sterol Regulatory Element Binding (SREBP) (AID 2282962). Particulars: HepG2 Attagene cis-factorial SREBP reporter, mRNA; actives raise or lower the signal. A digest of the protocol:
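Values derive from bidirectional curve fitting with DMSO as baseline. The underlying measurement is reporter mRNA from cis-element-regulated units in transiently transfected HepG2, quantified by RT-PCR and capillary electrophoresis after 24 h exposure.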

In test [9] the target is Signal transducer and activator of transcription 3 (Homo sapiens) (UniProt P40763). In words: ATG_STAT3_CIS: Attagene CIS-FACTORIAL HepG2 Assay for human Signal Transducer and Activator of Transcription 3 (STAT3) (AID 2282963). Particulars: HepG2, Attagene cis-factorial STAT3 reporter transcription; actives raise or lower the signal. The method in brief:
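Cis-factorial format: endogenous transcription factors in HepG2 drive transfected reporter units. After 24 h treatment, reporter RNA was reverse-transcribed, amplified, FAM-labelled and HpaI-digested before CE analysis; activity scored in both directions against DMSO.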

A short description of test [10]: ATG_TA_CIS: Attagene CIS-FACTORIAL HepG2 Assay for human TA Basal Promoter (AID 2282964). The note with it: HepG2 Attagene CIS-factorial TA basal promoter reporter; actives raise or lower the signal. A digest of the protocol:
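Read-out: fluorescent reporter-transcript fragments resolved by capillary electrophoresis after RT-PCR and HpaI digestion. Source: HepG2 cells carrying transiently transfected multi-reporter cis constructs, treated 24 h. Endpoint fitted bidirectionally relative to DMSO.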

The nature of test [11]: ATG_TCF_b_cat_CIS: Attagene CIS-FACTORIAL HepG2 Assay for human T-Cell-Factor with beta-catenin (TCF/b-cat) (AID 2282965). The note with it: HepG2 TCF/beta-catenin cis-reporter transcription, actives raise or lower the signal. A digest of the protocol: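 Endogenous TCF/LEF activity read as reporter transcript level via RT-PCR and capillary electrophoresis fluorescence in transfected HepG2, 24 h exposure; gain or loss of signal fitted against DMSO controls.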

The nature of test [12]: ATG_TAL_CIS: Attagene CIS-FACTORIAL HepG2 Assay for human TAL Basal Promoter (AID 2282966).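 Note: background control endpoint measuring basal TAL promoter reporter mRNA not a specific factor.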 Particulars: HepG2 Attagene cis-factorial TAL promoter reporter; actives raise or lower the signal. The method in brief: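 Endogenous transcription-factor activity is sensed in HepG2 cells through transfected cis-promoter reporter constructs. After 24 h dosing, reporter transcripts are quantified by RT-PCR and capillary electrophoresis. Gain or loss of signal is fitted relative to DMSO.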

A short description of test [13]: ATG_TGFb_CIS: Attagene CIS-FACTORIAL HepG2 Assay for human Transforming Growth Factor (TGF) (AID 2282967). The note with it: HepG2 Attagene CIS TGFb reporter, mRNA transcription; actives raise or lower the signal. The method in brief:
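Transient MRTU transfection of HepG2 (FuGene 6). Dose 24 h. TriZol RNA, oligo(dT) RT, PCR, 6-FAM primer extension, HpaI cut, CE. Bidirectional fit, DMSO = baseline.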

Test [14] can be described thus: ATG_VDRE_CIS: Attagene CIS-FACTORIAL HepG2 Assay for human Vitamin D Receptor Element (VDRE) (AID 2282968). The note with it: HepG2 VDRE cis-reporter transcription, actives raise or lower the signal. The method in brief:
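Measures endogenous factor activity through cis-element-driven reporter transcripts in transiently transfected HepG2. Cells are treated 24 h; reporter mRNA is quantified by RT-PCR and capillary electrophoresis; fitting is bidirectional.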

Test [15] deals with Estrogen receptor (Homo sapiens) (UniProt P03372). In words: ATG_ERa_TRANS: Attagene TRANS-FACTORIAL HepG2 Assay for human Estrogen Receptor alpha (ERa) (AID 2282970; active = hit-call score of the fitted dose curve at least 0.9, where 1 is the maximum). Particulars: HepG2 Attagene TRANS ERa GAL4 reporter, mRNA. A digest of the protocol: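 Transfected HepG2 cells carrying GAL4-UAS-driven reporter units were dosed for 24 hours. Total RNA was reverse-transcribed, reporter sequences PCR-amplified, FAM-labelled, HpaI-digested and resolved by capillary electrophoresis. Increases over DMSO control defined activity.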
Sequence of Estrogen receptor (Homo sapiens) (P03372 whole entry, looked up, the tested form may be a part): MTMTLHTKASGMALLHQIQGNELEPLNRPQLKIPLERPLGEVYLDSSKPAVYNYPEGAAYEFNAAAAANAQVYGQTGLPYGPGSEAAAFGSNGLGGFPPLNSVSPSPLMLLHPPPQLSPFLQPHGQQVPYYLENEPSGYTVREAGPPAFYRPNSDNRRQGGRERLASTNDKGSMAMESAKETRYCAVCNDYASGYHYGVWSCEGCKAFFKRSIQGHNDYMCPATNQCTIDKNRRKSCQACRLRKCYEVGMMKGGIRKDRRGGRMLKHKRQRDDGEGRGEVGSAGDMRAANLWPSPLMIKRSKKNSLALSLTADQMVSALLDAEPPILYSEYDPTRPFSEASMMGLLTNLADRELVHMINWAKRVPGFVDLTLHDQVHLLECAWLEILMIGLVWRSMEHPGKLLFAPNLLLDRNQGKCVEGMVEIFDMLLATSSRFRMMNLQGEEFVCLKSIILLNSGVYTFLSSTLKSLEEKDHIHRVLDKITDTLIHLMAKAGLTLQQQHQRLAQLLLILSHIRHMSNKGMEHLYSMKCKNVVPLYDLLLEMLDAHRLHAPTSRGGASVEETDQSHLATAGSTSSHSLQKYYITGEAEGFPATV

For test [16], the target named is Steroid hormone receptor ERR1 (Homo sapiens) (UniProt P11474). In words: ATG_ERRa_TRANS: Attagene TRANS-FACTORIAL HepG2 Assay for human Estrogen-Related Receptor alpha (ERRa) (AID 2282971; active = hit-call score of the fitted dose curve at least 0.9, where 1 is the maximum). Particulars: HepG2 Attagene TRANS reporter, ERRa transactivation. The method in brief:
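HepG2 cells were transiently transfected with multiple GAL4-UAS reporter units, then dosed with compound for 24 h. Total RNA was reverse-transcribed, reporter cDNA PCR-amplified and fluorescently labelled, and fragments resolved by capillary electrophoresis; induction was compared with DMSO.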

The target of test [17] is X-box-binding protein 1 (Homo sapiens) (UniProt P17861). In words: ATG_Xbp1_CIS: Attagene CIS-FACTORIAL HepG2 Assay for human X-box Binding Protein 1 (XBP1) (AID 2282972). The note with it: HepG2 XBP1 cis-element reporter, Attagene multiplex; actives raise or lower the signal. A digest of the protocol: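 Human hepatoma HepG2, cis-element reporter system, 24 h treatment; mRNA quantified by RT-PCR/CE fluorescence; fit relative to DMSO.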
Sequence of X-box-binding protein 1 (Homo sapiens) (P17861 whole entry, looked up): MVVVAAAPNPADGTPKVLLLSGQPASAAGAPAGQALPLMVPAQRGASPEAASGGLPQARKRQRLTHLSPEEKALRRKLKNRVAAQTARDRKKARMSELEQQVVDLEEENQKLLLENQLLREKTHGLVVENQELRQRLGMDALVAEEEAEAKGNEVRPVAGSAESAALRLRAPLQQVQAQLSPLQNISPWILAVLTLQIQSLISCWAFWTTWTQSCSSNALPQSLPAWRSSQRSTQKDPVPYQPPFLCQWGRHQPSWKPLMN

The nature of test [18]: ATG_M_19_TRANS: Attagene TRANS-FACTORIAL HepG2 Assay for M19 Transcription Factor (Internal Marker) (AID 2282974; active = hit-call score of the fitted dose curve at least 0.9, where 1 is the maximum). The note with it: HepG2 Attagene TRANS-FACTORIAL M19 internal marker reporter. A digest of the protocol:
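Using RT-PCR and capillary electrophoresis, reporter mRNA from transiently transfected human HepG2 cells was quantified following 24 h exposure; activity was fitted in the positive direction against DMSO.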

Test [19] can be described thus: ATG_GAL4_TRANS: Attagene TRANS-FACTORIAL HepG2 Assay for GAL4 (Internal Marker) (AID 2282976; active = hit-call score of the fitted dose curve at least 0.9, where 1 is the maximum). The note with it: HepG2 Attagene TRANS GAL4 internal marker reporter. The method in brief: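 Fluorescence from capillary electrophoresis of labelled RT-PCR products quantifies reporter mRNA induction after 24 h dosing of HepG2 cells carrying transfected GAL4-UAS reporter transcription units. Vehicle DMSO serves as baseline.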

Among the data in PubChem BioAssay (EPA / NIEHS) are outcome and AC50 values, retold here.

Inconclusive results are not listed. Activity calls are given as the source filed them. Rule for the calls, unless noted: active = hit-call score of the fitted dose curve at least 0.9, where 1 is the maximum; inactive = score below 0.9.

Sequence of Paired box protein Pax-6 (Homo sapiens) (P26367 whole entry, looked up): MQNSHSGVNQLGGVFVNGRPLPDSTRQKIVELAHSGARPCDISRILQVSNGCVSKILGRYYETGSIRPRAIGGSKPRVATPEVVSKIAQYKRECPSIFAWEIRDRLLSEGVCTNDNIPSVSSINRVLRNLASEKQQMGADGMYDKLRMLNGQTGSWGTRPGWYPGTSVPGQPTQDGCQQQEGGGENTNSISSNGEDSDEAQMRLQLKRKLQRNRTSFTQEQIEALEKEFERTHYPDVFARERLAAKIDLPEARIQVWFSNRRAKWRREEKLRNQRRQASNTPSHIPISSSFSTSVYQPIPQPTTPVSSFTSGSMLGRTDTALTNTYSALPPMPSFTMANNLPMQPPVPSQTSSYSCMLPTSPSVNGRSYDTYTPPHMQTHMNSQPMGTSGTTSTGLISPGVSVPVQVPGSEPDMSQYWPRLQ
Sequence of Transcription factor Sp1 (Homo sapiens) (P08047 whole entry, looked up, the tested form may be a part): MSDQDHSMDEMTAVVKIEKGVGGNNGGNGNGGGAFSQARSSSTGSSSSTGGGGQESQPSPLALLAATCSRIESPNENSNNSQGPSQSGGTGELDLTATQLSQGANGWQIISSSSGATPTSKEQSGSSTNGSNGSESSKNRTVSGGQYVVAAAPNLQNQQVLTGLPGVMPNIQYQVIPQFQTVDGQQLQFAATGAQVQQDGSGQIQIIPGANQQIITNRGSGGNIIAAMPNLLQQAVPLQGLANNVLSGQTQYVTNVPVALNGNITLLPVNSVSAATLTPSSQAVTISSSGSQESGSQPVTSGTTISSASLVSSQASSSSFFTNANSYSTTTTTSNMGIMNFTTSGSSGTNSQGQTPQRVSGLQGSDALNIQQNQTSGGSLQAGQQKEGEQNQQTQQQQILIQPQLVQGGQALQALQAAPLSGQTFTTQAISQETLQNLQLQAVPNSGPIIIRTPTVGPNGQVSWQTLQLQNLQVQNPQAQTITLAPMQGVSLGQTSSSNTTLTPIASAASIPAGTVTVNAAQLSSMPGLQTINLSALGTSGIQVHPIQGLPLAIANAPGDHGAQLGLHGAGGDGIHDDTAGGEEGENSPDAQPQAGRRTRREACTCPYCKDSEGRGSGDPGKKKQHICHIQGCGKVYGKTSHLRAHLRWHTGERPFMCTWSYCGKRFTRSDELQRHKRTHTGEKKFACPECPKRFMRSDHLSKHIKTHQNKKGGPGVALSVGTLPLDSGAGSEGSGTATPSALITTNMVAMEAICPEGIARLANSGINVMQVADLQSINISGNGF
Sequence of Signal transducer and activator of transcription 3 (Homo sapiens) (P40763 whole entry, looked up): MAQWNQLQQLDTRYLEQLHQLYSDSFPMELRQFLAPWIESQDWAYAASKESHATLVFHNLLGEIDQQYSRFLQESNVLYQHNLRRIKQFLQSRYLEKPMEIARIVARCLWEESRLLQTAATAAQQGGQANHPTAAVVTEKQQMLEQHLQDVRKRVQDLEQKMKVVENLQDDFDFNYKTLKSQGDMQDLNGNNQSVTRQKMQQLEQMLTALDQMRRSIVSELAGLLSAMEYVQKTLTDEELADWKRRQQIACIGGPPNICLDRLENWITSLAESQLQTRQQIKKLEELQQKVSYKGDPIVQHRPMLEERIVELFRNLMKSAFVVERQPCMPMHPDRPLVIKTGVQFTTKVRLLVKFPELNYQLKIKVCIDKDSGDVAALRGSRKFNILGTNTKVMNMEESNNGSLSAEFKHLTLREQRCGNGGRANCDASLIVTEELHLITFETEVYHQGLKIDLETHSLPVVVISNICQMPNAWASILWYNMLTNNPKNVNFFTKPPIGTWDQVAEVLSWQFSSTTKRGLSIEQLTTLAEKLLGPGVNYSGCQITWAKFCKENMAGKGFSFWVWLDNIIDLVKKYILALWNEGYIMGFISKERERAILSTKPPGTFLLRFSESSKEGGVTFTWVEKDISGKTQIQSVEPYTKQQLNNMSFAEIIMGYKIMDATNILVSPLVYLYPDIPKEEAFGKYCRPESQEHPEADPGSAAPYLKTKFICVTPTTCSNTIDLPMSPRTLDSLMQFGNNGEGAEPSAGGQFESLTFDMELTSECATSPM
Sequence of Steroid hormone receptor ERR1 (Homo sapiens) (P11474 whole entry, looked up, the tested form may be a part): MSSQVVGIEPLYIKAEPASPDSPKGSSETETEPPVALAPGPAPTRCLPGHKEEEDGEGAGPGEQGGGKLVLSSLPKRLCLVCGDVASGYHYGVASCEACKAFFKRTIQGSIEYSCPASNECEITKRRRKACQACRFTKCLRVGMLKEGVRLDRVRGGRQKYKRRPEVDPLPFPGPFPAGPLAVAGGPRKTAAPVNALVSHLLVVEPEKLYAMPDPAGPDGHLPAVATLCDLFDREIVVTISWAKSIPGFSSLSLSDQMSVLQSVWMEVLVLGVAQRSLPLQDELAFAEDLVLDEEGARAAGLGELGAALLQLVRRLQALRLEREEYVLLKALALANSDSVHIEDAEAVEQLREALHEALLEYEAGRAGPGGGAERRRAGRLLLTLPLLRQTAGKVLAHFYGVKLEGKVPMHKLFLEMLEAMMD

`CCOC(=O)CC(=O)C(F)(F)C(F)(F)F`: the outcome in [1], in test [2], in test [4], in test [5], in [6] and in test [7] was inactive. Also, the call in [8], in test [9], in test [10], in test [11], in test [12] and in [13] was inactive. The result in test [14], in [15], in test [16], in test [17], in test [18] and in test [19] was inactive. Moreover, the AC50 in [3] is 75.8 µM (active).

On to `CCN(CC)c1ccc(N=Nc2ccccc2)cc1`, for which the AC50 was 8.89 µM (active) in test [1]; 3.99 µM (active) in test [3]; 4.8 µM (active) in test [4]; 8.12 µM (active) in [5]; 27.6 µM (active) in test [9]; 7.19 µM (active) in test [14]. Besides, the outcome in test [2], in [6], in test [7], in test [8], in [10] and in test [11] was inactive. The result in test [12], in test [13], in test [15], in [17] and in [18] was inactive.

As to `C[Si](Cl)(Cl)CCC(F)(F)C(F)(F)C(F)(F)C(F)(F)C(F)(F)C(F)(F)F`, the result in [1], in test [2], in test [3], in test [4], in test [5] and in test [6] was inactive. The result in test [7], in test [8], in test [9], in test [10], in test [12] and in test [13] was inactive. Besides, the result in test [15], in [16], in test [17] and in test [19] was inactive.

Consider `CCCC(=O)OCC(COC(=O)CCC)OC(=O)CCC`, for which the outcome in [1], in test [2], in test [4], in [5], in [6] and in [7] was inactive. In addition, the molecule was classed as inactive in test [8], in [9], in test [10], in test [12], in [13] and in [14]. For the same molecule, the call in test [17] and in test [19] was inactive. Further, in [3], the half-maximal activity concentration (AC50) is 0.0935 µM (active).

In the case of `CSc1ccc(Cl)cc1`, the result in test [1], in test [2], in test [3], in test [4], in [5] and in test [6] was inactive. The molecule was classed as inactive in test [7], in test [8], in test [9], in [10], in test [11] and in test [12]. In addition, the molecule was classed as inactive in [13], in test [15], in test [17] and in test [18].

For the molecule `NCC(F)(F)C(F)(F)C(F)(F)C(F)(F)C(F)(F)C(F)(F)C(F)(F)C(F)(F)F`, the result in test [1], in test [2], in [3], in test [4], in test [5] and in test [6] was inactive. Further, the molecule was classed as inactive in test [7], in [8], in [9], in test [10], in [11] and in [12]. Also, the outcome in test [13], in test [15], in test [16], in test [17] and in test [19] was inactive.

On to `O=C1c2ccccc2C(=O)c2c(Cl)cccc21`, for which the outcome in test [1], in test [2], in test [4], in test [5], in test [6] and in [7] was inactive. Besides, the molecule was classed as inactive in test [8], in [9], in test [10], in test [11], in test [12] and in test [13]. The molecule was classed as inactive in test [14], in test [16], in test [17], in test [18] and in test [19]. The results for the half-maximal activity concentration (AC50) in test [3] and in [15] were 0.997 µM (active) and 2.88 µM (active), respectively.

Broadly, the AC50 is the concentration giving half of the maximal activity seen.
